What was measured:
Test in all cases: SPOT peptide array binding signal intensity (averaged, normalized) (arbitrary units (background-subtracted, floor 0; scale differs between SH3 domains)); higher = stronger binding of the SH3 domain to the peptide
AgAbp1 = biological target: AgAbp1
Protocol: (§1)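 GST-tagged SH3 domains from S. cerevisiae (Sc), A. gossypii (Ag), C. albicans (Ca) and S. pombe (Sp) were incubated at 10 ug/ml overnight at 4 C on cellulose SPOT membranes carrying 292 synthetic 15-mer peptides mined from the S. cerevisiae proteome (cysteines replaced by serines). Binding was detected with anti-GST antibody, HRP secondary and chemiluminescence, quantified with Genespotter, and reported as normalized spot intensities averaged over biological replicates.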

AgBbc1 = biological target: AgBbc1
Protocol: as §1

AgBem1-D1 = biological target: AgBem1-D1
Protocol: as §1

AgBzz1-D1 = biological target: AgBzz1-D1
Protocol: as §1

AgBzz1-D2 = biological target: AgBzz1-D2
Protocol: as §1

AgCyk3 = biological target: AgCyk3
Protocol: as §1

AgFus1 = biological target: AgFus1
Protocol: as §1

AgHof1 = biological target: AgHof1
Protocol: as §1

AgHse1 = biological target: AgHse1
Protocol: as §1

AgLsb1 = biological target: AgLsb1
Protocol: as §1

AgLsb4 = biological target: AgLsb4
Protocol: as §1

AgMyo5 = biological target: AgMyo5
Protocol: as §1

AgNbp2 = biological target: AgNbp2
Protocol: as §1

AgRvs167 = biological target: AgRvs167
Protocol: as §1

AgSho1 = biological target: AgSho1
Protocol: as §1

AgSla1-D1-D2 = biological target: AgSla1-D1-D2
Protocol: as §1

AgSla1-D3 = biological target: AgSla1-D3
Protocol: as §1

CaAbp1-D1 = biological target: CaAbp1-D1
Protocol: as §1

CaAbp1-D2 = biological target: CaAbp1-D2
Protocol: as §1

CaBbc1 = biological target: CaBbc1
Protocol: as §1

CaBem1-D1 = biological target: CaBem1-D1
Protocol: as §1

CaBzz1-D1 = biological target: CaBzz1-D1
Protocol: as §1

CaBzz1-D2 = biological target: CaBzz1-D2
Protocol: as §1

CaCyk3 = biological target: CaCyk3
Protocol: as §1

CaFus1 = biological target: CaFus1
Protocol: as §1

CaHof1 = biological target: CaHof1
Protocol: as §1

CaHse1 = biological target: CaHse1
Protocol: as §1

CaLsb1 = biological target: CaLsb1
Protocol: as §1

CaLsb4 = biological target: CaLsb4
Protocol: as §1

CaMyo5 = biological target: CaMyo5
Protocol: as §1

CaNbp2 = biological target: CaNbp2
Protocol: as §1

CaRvs167 = biological target: CaRvs167
Protocol: as §1

CaRvs167-3 = biological target: CaRvs167-3
Protocol: as §1

CaSho1 = biological target: CaSho1
Protocol: as §1

CaSla1-D1-D2 = biological target: CaSla1-D1-D2
Protocol: as §1

CaSla1-D3 = biological target: CaSla1-D3
Protocol: as §1

ScAbp1 = biological target: ScAbp1
Protocol: as §1

ScBbc1 = biological target: ScBbc1
Protocol: as §1

ScBem1-D1 = biological target: ScBem1-D1
Protocol: as §1

ScBzz1-D1 = biological target: ScBzz1-D1
Protocol: as §1

ScBzz1-D2 = biological target: ScBzz1-D2
Protocol: as §1

ScCyk3 = biological target: ScCyk3
Protocol: as §1

ScFus1 = biological target: ScFus1
Protocol: as §1

ScHof1 = biological target: ScHof1
Protocol: as §1

ScHse1 = biological target: ScHse1
Protocol: as §1

ScLsb1 = biological target: ScLsb1
Protocol: as §1

ScLsb2 = biological target: ScLsb2
Protocol: as §1

ScLsb3 = biological target: ScLsb3
Protocol: as §1

ScLsb4 = biological target: ScLsb4
Protocol: as §1

ScMyo3 = biological target: ScMyo3
Protocol: as §1

ScMyo5 = biological target: ScMyo5
Protocol: as §1

ScNbp2 = biological target: ScNbp2
Protocol: as §1

ScPex13 = biological target: ScPex13
Protocol: as §1

ScRvs167 = biological target: ScRvs167
Protocol: as §1

ScSho1 = biological target: ScSho1
Protocol: as §1

ScSla1-D1-D2 = biological target: ScSla1-D1-D2
Protocol: as §1

ScSla1-D3 = biological target: ScSla1-D3
Protocol: as §1

SpAbp1-D1 = biological target: SpAbp1-D1
Protocol: as §1

SpBbc1 = biological target: SpBbc1
Protocol: as §1

SpBzz1-D1 = biological target: SpBzz1-D1
Protocol: as §1

SpBzz1-D2 = biological target: SpBzz1-D2
Protocol: as §1

SpCyk3 = biological target: SpCyk3
Protocol: as §1

SpHof1 = biological target: SpHof1
Protocol: as §1

SpHof1-2 = biological target: SpHof1-2
Protocol: as §1

SpHof1-3 = biological target: SpHof1-3
Protocol: as §1

SpHse1 = biological target: SpHse1
Protocol: as §1

SpLsb1 = biological target: SpLsb1
Protocol: as §1

SpLsb4 = biological target: SpLsb4
Protocol: as §1

SpMyo1 = biological target: SpMyo1
Protocol: as §1

SpNbp2 = biological target: SpNbp2
Protocol: as §1

SpPex13 = biological target: SpPex13
Protocol: as §1

SpRvs167 = biological target: SpRvs167
Protocol: as §1

SpSla1-D1-D2 = biological target: SpSla1-D1-D2
Protocol: as §1

SpSla1-D3 = biological target: SpSla1-D3
Protocol: as §1

TKIRRRPQQPLTDFT
SPOT peptide array binding signal intensity (AgAbp1): 21 | SPOT peptide array binding signal intensity (AgBbc1): 109 | SPOT peptide array binding signal intensity (AgBem1-D1): 32 | SPOT peptide array binding signal intensity (AgBzz1-D1): 42.5 | SPOT peptide array binding signal intensity (AgBzz1-D2): 82 | SPOT peptide array binding signal intensity (AgCyk3): 2 | SPOT peptide array binding signal intensity (AgFus1): 150 | SPOT peptide array binding signal intensity (AgHof1): 39.8 | SPOT peptide array binding signal intensity (AgHse1): 61.5 | SPOT peptide array binding signal intensity (AgLsb1): 22 | SPOT peptide array binding signal intensity (AgLsb4): 18 | SPOT peptide array binding signal intensity (AgMyo5): 0.5 | SPOT peptide array binding signal intensity (AgNbp2): 6 | SPOT peptide array binding signal intensity (AgRvs167): 2.33 | SPOT peptide array binding signal intensity (AgSho1): 3 | SPOT peptide array binding signal intensity (AgSla1-D1-D2): 12.5 | SPOT peptide array binding signal intensity (AgSla1-D3): 3.5 | SPOT peptide array binding signal intensity (CaAbp1-D1): 276 | SPOT peptide array binding signal intensity (CaAbp1-D2): 158 | SPOT peptide array binding signal intensity (CaBbc1): 518 | SPOT peptide array binding signal intensity (CaBem1-D1): 13 | SPOT peptide array binding signal intensity (CaBzz1-D1): 137 | SPOT peptide array binding signal intensity (CaBzz1-D2): 147 | SPOT peptide array binding signal intensity (CaCyk3): 76 | SPOT peptide array binding signal intensity (CaFus1): 338 | SPOT peptide array binding signal intensity (CaHof1): 0.25 | SPOT peptide array binding signal intensity (CaHse1): 6.5 | SPOT peptide array binding signal intensity (CaLsb1): ≤ 0 | SPOT peptide array binding signal intensity (CaLsb4): 22.5 | SPOT peptide array binding signal intensity (CaMyo5): 1.5

RLSRLLLSLPPESFT
SPOT peptide array binding signal intensity (AgAbp1): 21.5 | SPOT peptide array binding signal intensity (AgBbc1): 5.5 | SPOT peptide array binding signal intensity (AgBem1-D1): 356 | SPOT peptide array binding signal intensity (AgBzz1-D1): 101 | SPOT peptide array binding signal intensity (AgBzz1-D2): 145 | SPOT peptide array binding signal intensity (AgCyk3): 2 | SPOT peptide array binding signal intensity (AgFus1): 878 | SPOT peptide array binding signal intensity (AgHof1): 96.5 | SPOT peptide array binding signal intensity (AgHse1): 1240 | SPOT peptide array binding signal intensity (AgLsb1): 17.8 | SPOT peptide array binding signal intensity (AgLsb4): 108 | SPOT peptide array binding signal intensity (AgMyo5): ≤ 0 | SPOT peptide array binding signal intensity (AgNbp2): 47.5 | SPOT peptide array binding signal intensity (AgRvs167): 6.5 | SPOT peptide array binding signal intensity (AgSho1): 70 | SPOT peptide array binding signal intensity (AgSla1-D1-D2): 85 | SPOT peptide array binding signal intensity (AgSla1-D3): 5.5 | SPOT peptide array binding signal intensity (CaAbp1-D1): 152 | SPOT peptide array binding signal intensity (CaAbp1-D2): 48 | SPOT peptide array binding signal intensity (CaBbc1): 73.5 | SPOT peptide array binding signal intensity (CaBem1-D1): 1 | SPOT peptide array binding signal intensity (CaBzz1-D1): 46 | SPOT peptide array binding signal intensity (CaBzz1-D2): 138 | SPOT peptide array binding signal intensity (CaCyk3): 17 | SPOT peptide array binding signal intensity (CaFus1): 3850 | SPOT peptide array binding signal intensity (CaHof1): 0.5 | SPOT peptide array binding signal intensity (CaHse1): 33.5 | SPOT peptide array binding signal intensity (CaLsb1): 1.5 | SPOT peptide array binding signal intensity (CaLsb4): 37.5 | SPOT peptide array binding signal intensity (CaMyo5): 28 | SPOT peptide array binding signal intensity (CaNbp2): 287 | SPOT peptide array binding signal intensity (CaRvs167): 64.2 | SPOT peptide array binding signal intensity (CaRvs167-3): 1010 | SPOT peptide array binding signal intensity (CaSho1): 588 | SPOT peptide array binding signal intensity (CaSla1-D1-D2): ≤ 0 | SPOT peptide array binding signal intensity (CaSla1-D3): 45.5 | SPOT peptide array binding signal intensity (ScAbp1): 49 | SPOT peptide array binding signal intensity (ScBbc1): 1.25 | SPOT peptide array binding signal intensity (ScBem1-D1): 102 | SPOT peptide array binding signal intensity (ScBzz1-D1): 94 | SPOT peptide array binding signal intensity (ScBzz1-D2): 118 | SPOT peptide array binding signal intensity (ScCyk3): 89 | SPOT peptide array binding signal intensity (ScFus1): 1180 | SPOT peptide array binding signal intensity (ScHof1): 1 | SPOT peptide array binding signal intensity (ScHse1): 1930 | SPOT peptide array binding signal intensity (ScLsb1): 1.5 | SPOT peptide array binding signal intensity (ScLsb2): 9 | SPOT peptide array binding signal intensity (ScLsb3): 127 | SPOT peptide array binding signal intensity (ScLsb4): 4.5 | SPOT peptide array binding signal intensity (ScMyo3): ≤ 0 | SPOT peptide array binding signal intensity (ScMyo5): 6 | SPOT peptide array binding signal intensity (ScNbp2): 176 | SPOT peptide array binding signal intensity (ScPex13): 1.75 | SPOT peptide array binding signal intensity (ScRvs167): 20.3 | SPOT peptide array binding signal intensity (ScSho1): 1770 | SPOT peptide array binding signal intensity (ScSla1-D1-D2): ≤ 0 | SPOT peptide array binding signal intensity (ScSla1-D3): 5.75 | SPOT peptide array binding signal intensity (SpAbp1-D1): 198 | SPOT peptide array binding signal intensity (SpBbc1): 0.5 | SPOT peptide array binding signal intensity (SpBzz1-D1): 315 | SPOT peptide array binding signal intensity (SpBzz1-D2): ≤ 0 | SPOT peptide array binding signal intensity (SpCyk3): 10 | SPOT peptide array binding signal intensity (SpHof1): 252 | SPOT peptide array binding signal intensity (SpHof1-2): 24.2 | SPOT peptide array binding signal intensity (SpHof1-3): 441 | SPOT peptide array binding signal intensity (SpHse1): 1330 | SPOT peptide array binding signal intensity (SpLsb1): 1.25 | SPOT peptide array binding signal intensity (SpLsb4): 20 | SPOT peptide array binding signal intensity (SpMyo1): 6.5 | SPOT peptide array binding signal intensity (SpNbp2): 76 | SPOT peptide array binding signal intensity (SpPex13): 16 | SPOT peptide array binding signal intensity (SpRvs167): 13.7 | SPOT peptide array binding signal intensity (SpSla1-D1-D2): ≤ 0 | SPOT peptide array binding signal intensity (SpSla1-D3): 6

Source: the supplement of paper PMC4466140
